Data from PubChem BioAssay (Tox21).
“And” between values parts separate entries of the source, which are not always exact repeats. Identical values can stand only once. Records with an inconclusive call do not appear. Where a call stands in place of a potency, no number is given. The source made the active and inactive calls. Unless noted, calls follow the shape of the dose curve; as a rule, active = well fitted curve in the direction sought with a large enough effect in the repeat runs; inconclusive = weak or mixed curves; inactive = no such curve, though single readings can be large; an effect the other way counts as inactive or inconclusive.

How the values were obtained:
[1] = target: Acetylcholinesterase (Homo sapiens) (UniProt P22303); experiment: Acetylcholinesterase (AChE) small molecule antagonists: enzyme-based qHTS assay (AID 1347397; calls by dose curve; also: nearly all actives have a fitted effect of over 55% in size; also: potency is read from the fitted curve at half-maximal effect); details: Potency: AChE enzyme activity inhibition; outcome: AChE enzyme activity inhibition
Acetylcholinesterase (Homo sapiens), sequence (P22303 whole entry, looked up): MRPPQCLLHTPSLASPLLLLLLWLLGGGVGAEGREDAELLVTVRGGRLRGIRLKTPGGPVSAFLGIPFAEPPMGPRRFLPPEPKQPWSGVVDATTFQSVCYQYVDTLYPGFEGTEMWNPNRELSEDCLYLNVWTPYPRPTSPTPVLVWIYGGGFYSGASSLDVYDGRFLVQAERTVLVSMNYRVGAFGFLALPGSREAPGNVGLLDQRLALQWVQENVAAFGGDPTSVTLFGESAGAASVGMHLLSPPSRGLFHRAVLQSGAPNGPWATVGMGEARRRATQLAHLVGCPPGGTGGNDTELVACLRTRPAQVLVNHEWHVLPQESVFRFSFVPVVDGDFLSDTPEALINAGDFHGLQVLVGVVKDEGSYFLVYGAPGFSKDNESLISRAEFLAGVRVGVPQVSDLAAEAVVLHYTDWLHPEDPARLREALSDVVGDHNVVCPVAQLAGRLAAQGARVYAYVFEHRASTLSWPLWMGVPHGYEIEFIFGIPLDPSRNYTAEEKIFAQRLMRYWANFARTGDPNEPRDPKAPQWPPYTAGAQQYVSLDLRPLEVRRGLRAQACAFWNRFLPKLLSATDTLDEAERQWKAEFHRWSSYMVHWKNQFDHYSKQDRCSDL
Procedure, shortened: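 Tox21 library chemicals are tested in qHTS format against recombinant human AChE. The enzyme, dispensed at 50 mU/mL, sits with compound for 30 min at room temperature. A DTNB–acetylthiocholine cocktail follows, and colour is read after 10 min.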

[2] = target: Acetylcholinesterase (Homo sapiens) (UniProt P22303); experiment: Acetylcholinesterase (AChE) small molecule antagonists: fluorescence cell-based qHTS assay (AID 1347398; calls by dose curve; also: nearly all actives have a fitted effect of over 50% in size; also: potency is read from the fitted curve at half-maximal effect); details: Potency: AChE activity; outcome: AChE activity
Procedure, shortened: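 Cellular AChE inhibition: SH-SY5Y cells treated with test chemical for 30 min at 37 C, then acetylthiocholine hydrolysis followed over 40 min at room temperature via thiocholine-reactive Thiolite Green fluorescence (490/520 nm).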

[3] = target: Acetylcholinesterase (Homo sapiens) (UniProt P22303); experiment: Acetylcholinesterase (AChE) small molecule antagonists: enzyme-based qHTS assay with human liver microsomes (AID 1347399; calls by dose curve; also: nearly all actives have a fitted effect of over 60% in size; also: potency is read from the fitted curve at half-maximal effect); details: Potency: qHTS inhibition; outcome: qHTS inhibition
Procedure, shortened: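 Recombinant human AChE (50 mU/mL in the enzyme mix) and human liver microsomes (0.25 mg/mL final) were preincubated with compound and NADPH (0.25 mg/mL final) for 30 min at 37 C. Acetylthiocholine/DTNB was then added; thiocholine was read colorimetrically after 10 min at room temperature.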

[4] = target: Cytochrome P450 2D6 (Homo sapiens) (UniProt P10635); experiment: Cytochrome P450 Family 2 Subfamily D Member 6 (CYP2D6) small molecule antagonists: luciferase reporter qHTS assay (AID 1671196); also: nearly all actives have a fitted effect of over 50% in size; also: potency is read from the fitted curve at half-maximal effect
Cytochrome P450 2D6 (Homo sapiens), sequence (P10635 whole entry, looked up): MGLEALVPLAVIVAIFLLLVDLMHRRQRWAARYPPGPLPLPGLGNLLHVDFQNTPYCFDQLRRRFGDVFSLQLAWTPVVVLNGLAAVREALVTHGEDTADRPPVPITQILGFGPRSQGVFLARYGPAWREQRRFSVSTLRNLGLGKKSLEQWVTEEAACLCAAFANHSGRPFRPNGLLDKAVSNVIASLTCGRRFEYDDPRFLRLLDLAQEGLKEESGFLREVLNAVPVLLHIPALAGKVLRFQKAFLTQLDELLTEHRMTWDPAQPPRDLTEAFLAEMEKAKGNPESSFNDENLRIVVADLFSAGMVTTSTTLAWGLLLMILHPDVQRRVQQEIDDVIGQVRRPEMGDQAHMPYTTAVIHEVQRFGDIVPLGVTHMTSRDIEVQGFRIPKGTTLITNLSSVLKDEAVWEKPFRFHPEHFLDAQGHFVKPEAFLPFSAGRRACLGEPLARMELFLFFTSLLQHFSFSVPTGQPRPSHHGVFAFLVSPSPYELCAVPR
Procedure, shortened: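 Chemicals tested for interference with CYP2D6 activity; proluciferin substrate, NADPH regeneration, 1 h at room temperature, luminescent detection.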

[5] = target: Cytochrome P450 2C19 (Homo sapiens) (UniProt P33261); experiment: Cytochrome P450 Family 2 Subfamily C Member 19 (CYP2C19) small molecule antagonists: luciferase reporter qHTS assay (AID 1671197); also: nearly all actives have a fitted effect of over 65% in size; also: potency is read from the fitted curve at half-maximal effect
Cytochrome P450 2C19 (Homo sapiens), sequence (P33261 whole entry, looked up): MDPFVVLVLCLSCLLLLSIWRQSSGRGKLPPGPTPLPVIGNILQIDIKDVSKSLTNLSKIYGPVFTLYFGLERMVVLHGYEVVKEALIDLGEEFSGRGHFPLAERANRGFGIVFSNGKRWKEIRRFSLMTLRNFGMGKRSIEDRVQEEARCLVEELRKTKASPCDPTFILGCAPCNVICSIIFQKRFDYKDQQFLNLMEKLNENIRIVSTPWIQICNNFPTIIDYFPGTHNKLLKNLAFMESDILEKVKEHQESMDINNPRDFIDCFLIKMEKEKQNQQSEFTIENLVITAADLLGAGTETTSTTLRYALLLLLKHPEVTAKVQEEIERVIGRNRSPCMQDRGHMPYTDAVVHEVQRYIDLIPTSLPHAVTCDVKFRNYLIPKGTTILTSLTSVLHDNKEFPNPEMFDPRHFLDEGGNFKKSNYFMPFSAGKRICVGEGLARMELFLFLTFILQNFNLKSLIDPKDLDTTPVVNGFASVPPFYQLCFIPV
Procedure, shortened: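 Relative luminescence units recorded 20 min after the detection reagent stopped a 1 h, 37C CYP2C19 reaction on proluciferin substrate, which was started by NADPH regeneration following 10 min room-temperature compound preincubation; ketoconazole positive control.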

[6] = target: Cytochrome P450 1A2 (Homo sapiens) (UniProt P05177); experiment: Cytochrome P450 Family 1 Subfamily A Member 2 (CYP1A2) small molecule antagonists: luciferase reporter qHTS assay (AID 1671199); also: nearly all actives have a fitted effect of over 50% in size; also: potency is read from the fitted curve at half-maximal effect
Cytochrome P450 1A2 (Homo sapiens), sequence (P05177 whole entry, looked up): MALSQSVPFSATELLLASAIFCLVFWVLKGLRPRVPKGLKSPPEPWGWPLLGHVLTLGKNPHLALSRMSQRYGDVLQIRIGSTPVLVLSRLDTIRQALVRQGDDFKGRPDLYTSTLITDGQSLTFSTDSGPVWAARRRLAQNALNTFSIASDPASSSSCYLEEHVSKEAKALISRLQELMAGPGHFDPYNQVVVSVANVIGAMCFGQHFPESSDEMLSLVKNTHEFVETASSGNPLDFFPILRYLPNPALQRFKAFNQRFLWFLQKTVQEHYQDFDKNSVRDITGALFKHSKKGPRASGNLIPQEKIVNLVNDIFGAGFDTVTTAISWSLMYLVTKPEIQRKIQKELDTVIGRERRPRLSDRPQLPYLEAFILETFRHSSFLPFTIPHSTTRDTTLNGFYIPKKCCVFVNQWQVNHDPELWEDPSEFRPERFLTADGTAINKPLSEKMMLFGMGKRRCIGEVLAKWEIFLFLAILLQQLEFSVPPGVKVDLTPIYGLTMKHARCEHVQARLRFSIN
Procedure, shortened: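 Read-out is luminescence from luciferin detection reagent (20 min) proportional to CYP1A2 activity; compounds in DMSO preincubated 10 min with enzyme and proluciferin substrate, then NADPH regeneration solution, 1 h, room temperature.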

[7] = target: Voltage-gated inwardly rectifying potassium channel KCNH2 (Homo sapiens) (UniProt Q12809); experiment: Human Ether-a-go-go-Related Gene (hERG) channel small molecule antagonists: fluorescence cell-based qHTS assay (AID 1671200);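 also: hERG-expressing U2OS cells given a thallium stimulus after FluxOR II dye loading; series mostly up to about 77 µM; nearly all actives have a fitted effect of over 50% in size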
Voltage-gated inwardly rectifying potassium channel KCNH2 (Homo sapiens), sequence (Q12809 whole entry, looked up): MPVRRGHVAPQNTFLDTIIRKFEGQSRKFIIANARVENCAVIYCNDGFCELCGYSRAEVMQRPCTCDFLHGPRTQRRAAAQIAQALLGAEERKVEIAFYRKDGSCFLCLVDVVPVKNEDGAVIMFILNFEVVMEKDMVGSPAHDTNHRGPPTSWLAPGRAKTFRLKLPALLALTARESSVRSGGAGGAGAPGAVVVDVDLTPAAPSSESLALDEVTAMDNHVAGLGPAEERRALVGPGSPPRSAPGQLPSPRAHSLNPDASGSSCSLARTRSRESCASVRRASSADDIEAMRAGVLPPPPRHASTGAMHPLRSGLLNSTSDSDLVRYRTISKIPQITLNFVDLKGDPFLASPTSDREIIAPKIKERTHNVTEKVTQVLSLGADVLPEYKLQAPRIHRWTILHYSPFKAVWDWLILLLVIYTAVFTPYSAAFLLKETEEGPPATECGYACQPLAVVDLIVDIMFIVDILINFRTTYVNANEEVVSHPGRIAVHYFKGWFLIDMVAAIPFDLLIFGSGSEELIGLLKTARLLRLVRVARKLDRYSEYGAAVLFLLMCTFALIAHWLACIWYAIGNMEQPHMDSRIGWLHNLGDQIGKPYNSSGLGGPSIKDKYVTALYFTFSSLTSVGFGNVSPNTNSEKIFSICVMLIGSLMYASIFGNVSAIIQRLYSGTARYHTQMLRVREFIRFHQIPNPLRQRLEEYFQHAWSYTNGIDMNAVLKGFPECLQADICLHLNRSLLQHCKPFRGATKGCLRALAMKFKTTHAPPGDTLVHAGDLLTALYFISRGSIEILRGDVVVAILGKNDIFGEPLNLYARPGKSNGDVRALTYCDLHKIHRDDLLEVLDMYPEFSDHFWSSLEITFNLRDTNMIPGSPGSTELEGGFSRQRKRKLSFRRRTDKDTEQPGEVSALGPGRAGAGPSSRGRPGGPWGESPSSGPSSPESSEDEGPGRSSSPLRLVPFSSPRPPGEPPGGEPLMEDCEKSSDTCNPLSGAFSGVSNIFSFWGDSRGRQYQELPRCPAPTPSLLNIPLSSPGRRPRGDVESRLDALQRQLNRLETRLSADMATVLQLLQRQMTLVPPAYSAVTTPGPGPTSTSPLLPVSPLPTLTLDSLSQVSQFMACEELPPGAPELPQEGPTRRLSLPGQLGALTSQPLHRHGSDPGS
Procedure, shortened: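 Kinetic two-minute fluorescence traces, sampled at 1 s, were collected following thallium stimulus of U2OS cells (1000 per well) that had been cultured overnight at 37 C and loaded with FluxOR II.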

[8] = target: Cytochrome P450 3A4 (Homo sapiens) (UniProt P08684); experiment: Cytochrome P450 Family 3 Subfamily A Member 4 (CYP3A4) small molecule antagonists: luciferase reporter qHTS assay (AID 1671201)
Cytochrome P450 3A4 (Homo sapiens), sequence (P08684 whole entry, looked up): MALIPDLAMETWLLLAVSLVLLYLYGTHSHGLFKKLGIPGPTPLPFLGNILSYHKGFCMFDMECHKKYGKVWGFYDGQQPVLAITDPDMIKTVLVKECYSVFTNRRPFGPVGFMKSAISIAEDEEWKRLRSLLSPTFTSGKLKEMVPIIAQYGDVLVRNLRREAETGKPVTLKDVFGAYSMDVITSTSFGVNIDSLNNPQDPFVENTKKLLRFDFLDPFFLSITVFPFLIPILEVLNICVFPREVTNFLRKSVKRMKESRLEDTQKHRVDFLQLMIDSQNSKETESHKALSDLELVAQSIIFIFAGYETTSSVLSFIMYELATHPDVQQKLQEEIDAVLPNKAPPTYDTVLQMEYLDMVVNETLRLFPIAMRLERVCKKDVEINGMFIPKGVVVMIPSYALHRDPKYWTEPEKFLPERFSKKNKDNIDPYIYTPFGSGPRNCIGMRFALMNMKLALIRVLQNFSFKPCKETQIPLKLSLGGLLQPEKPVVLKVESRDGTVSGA
Procedure, shortened: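 Proluciferin-to-luciferin conversion by CYP3A4, NADPH-regenerated, 1 h RT; luminescence read as RLU. Ketoconazole as control.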

[9] = target: Cytochrome P450 2C9 (Homo sapiens) (UniProt P11712); experiment: Cytochrome P450 Family 2 Subfamily C Member 9 (CYP2C9) small molecule antagonists: luciferase reporter qHTS assay (AID 1671198); also: nearly all actives have a fitted effect of over 50% in size; also: potency is read from the fitted curve at half-maximal effect
Cytochrome P450 2C9 (Homo sapiens), sequence (P11712 whole entry, looked up): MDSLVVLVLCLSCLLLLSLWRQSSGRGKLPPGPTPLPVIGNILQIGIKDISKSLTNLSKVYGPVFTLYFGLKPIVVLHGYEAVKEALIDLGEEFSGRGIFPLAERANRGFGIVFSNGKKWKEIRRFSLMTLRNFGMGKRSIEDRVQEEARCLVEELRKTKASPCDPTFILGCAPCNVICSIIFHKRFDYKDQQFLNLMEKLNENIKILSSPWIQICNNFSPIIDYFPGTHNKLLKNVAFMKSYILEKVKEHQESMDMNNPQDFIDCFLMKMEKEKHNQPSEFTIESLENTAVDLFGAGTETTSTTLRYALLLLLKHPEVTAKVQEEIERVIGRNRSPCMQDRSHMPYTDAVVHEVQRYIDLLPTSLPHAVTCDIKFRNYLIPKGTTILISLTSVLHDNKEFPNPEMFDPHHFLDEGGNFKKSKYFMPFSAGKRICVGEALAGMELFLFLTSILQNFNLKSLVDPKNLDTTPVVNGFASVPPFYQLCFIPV
Procedure, shortened: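 CYP2C9 activity was measured with a P450-Glo proluciferin substrate. Enzyme–substrate mix was held with compound for 10 min at room temperature, then NADPH regeneration solution was added for 1 h at 37C. Luciferin product was read as luminescence.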

With `O=C(CCl)CCl` the Potency [1] was “inactive”, the Potency [2] was “inactive” and the Potency [3] was “inactive”. The Potency [4] was “inactive”, the Potency [5] was “inactive” and the Potency [6] was “inactive”. The Potency [7] was “inactive”.
With `C=C(Cl)Cl` the Potency [1] was “inactive”, the Potency [2] was “inactive” and the Potency [3] was “inactive”. The Potency [4] was “inactive”, the Potency [5] was 75.6 µM (active) and the Potency [7] was “inactive”. For the same compound, the Potency [8] was “inactive”.
With `CC[N+]1(C)CCCC(OC(=O)C(O)(c2ccccc2)c2ccccc2)C1` (stereo unspecified) the Potency [1] was “inactive”, the Potency [2] was “inactive” and the Potency [3] was “inactive”. For the same compound, the Potency [4] was 2.75 µM (active), the Potency [5] was “inactive” and the Potency [6] was “inactive”. For the same compound, the Potency [7] was “inactive” and the Potency [8] was “inactive”.
In the case of `CCCCC#N`, the Potency [1] is reported as “inactive”, the Potency [2] is reported as “inactive” and the Potency [3] is reported as “inactive”. The Potency [4] was “inactive”, the Potency [9] was “inactive” and the Potency [6] was “inactive”. For the same compound, the Potency [7] was “inactive”.
With `CN(C1CCCCC1)C1CCCCC1` the Potency [1] was “inactive”, the Potency [2] was “inactive” and the Potency [3] was “inactive”. The Potency [4] was 3.17 µM (active), the Potency [5] was “inactive” and the Potency [6] was “inactive”. For the same compound, the Potency [7] was “inactive” and the Potency [8] was “inactive”.
In the case of `Clc1ccccc1`, the Potency [1] is reported as “inactive”, the Potency [2] is reported as “inactive” and the Potency [3] is reported as “inactive”. For the same compound, the Potency [4] was “inactive”, the Potency [5] was “inactive” and the Potency [6] was “inactive”. The Potency [7] was “inactive”.
For `CCC(C)(C)O`, the Potency [1] was “inactive”, the Potency [2] was “inactive” and the Potency [3] was “inactive”. For the same compound, the Potency [4] was “inactive”, the Potency [5] was “inactive” and the Potency [7] was “inactive”. The Potency [8] was “inactive”.
With `C=CCc1ccccc1O` the Potency [1] was “inactive”, the Potency [2] was “inactive” and the Potency [3] was “inactive”. For the same compound, the Potency [4] was “inactive”, the Potency [5] was “inactive” and the Potency [6] was 31.7 µM (active). For the same compound, the Potency [7] was “inactive” and the Potency [8] was “inactive”.
`Cc1nc(N(C)C)nc(OC(=O)N(C)C)c1C` was tested, and the Potency [1] was 10 µM (active), the Potency [2] was 11.2 µM (active) and the Potency [3] was 63.3 µM (active). For the same compound, the Potency [4] was “inactive”, the Potency [5] was 79.6 µM (active) and the Potency [6] was 22.4 µM (active). The Potency [7] was “inactive” and the Potency [8] was “inactive”.
With `C[N+](C)(C)CC1CO1` (stereo unspecified) the Potency [1] was “inactive”, the Potency [2] was “inactive” and the Potency [3] was “inactive”. For the same compound, the Potency [4] was “inactive”, the Potency [5] was “inactive” and the Potency [7] was “inactive”. For the same compound, the Potency [8] was “inactive”.
With `CCCCCl` the Potency [1] was “inactive”, the Potency [2] was “inactive” and the Potency [3] was “inactive”. For the same compound, the Potency [4] was 18.3 µM (active), the Potency [6] was 57.9 µM (active) and the Potency [7] was “inactive”. The Potency [8] was “inactive”.
In the case of `CC(CC(C(N)=O)(c1ccccc1)c1ccccc1)N(C)C` (stereo unspecified), the Potency [1] is reported as “inactive”, the Potency [2] is reported as “inactive” and the Potency [3] is reported as “inactive”. The Potency [4] was 6.17 µM (active), the Potency [9] was “inactive” and the Potency [6] was “inactive”. For the same compound, the Potency [7] was “inactive” and the Potency [8] was “inactive”.
For `Oc1cccc(Cl)c1`, the Potency [1] was “inactive”, the Potency [2] was “inactive” and the Potency [3] was “inactive”. For the same compound, the Potency [4] was “inactive”, the Potency [9] was “inactive” and the Potency [7] was “inactive”. The Potency [8] was “inactive”.
With `CCC1(CC)C(=O)NC(=O)NC1=O` the Potency [1] was “inactive”, the Potency [2] was “inactive” and the Potency [3] was “inactive”. The Potency [4] was “inactive”, the Potency [9] was “inactive” and the Potency [6] was “inactive”. The Potency [7] was “inactive” and the Potency [8] was “inactive”.
`O=C(O)c1ccc(=O)[nH]c1` was tested, and the Potency [1] was “inactive”, the Potency [2] was “inactive” and the Potency [3] was “inactive”. The Potency [4] was “inactive”, the Potency [9] was “inactive” and the Potency [6] was “inactive”. For the same compound, the Potency [7] was “inactive” and the Potency [8] was “inactive”.
With `CCCC[N+]1(C)[C@@H]2CC(OC(=O)[C@H](CO)c3ccccc3)C[C@H]1[C@@H]1O[C@@H]12` (stereo partly specified) the Potency [1] was “inactive”, the Potency [2] was “inactive” and the Potency [3] was “inactive”. The Potency [4] was 1.55 µM (active), the Potency [9] was “inactive” and the Potency [6] was “inactive”. For the same compound, the Potency [7] was “inactive” and the Potency [8] was “inactive”.
`O=C(O)C(F)(F)C(F)(F)C(F)(F)C(F)(F)C(F)(F)C(F)(F)C(F)(F)C(F)(F)F` was tested, and the Potency [1] was “inactive”, the Potency [2] was “inactive” and the Potency [3] was “inactive”. For the same compound, the Potency [4] was “inactive”, the Potency [9] was 1.78 µM (active) and the Potency [6] was “inactive”. For the same compound, the Potency [7] was “inactive” and the Potency [8] was “inactive”.
For `COC(=O)C1(O)c2ccccc2-c2ccccc21`, the Potency [1] was “inactive”, the Potency [2] was “inactive” and the Potency [3] was “inactive”. For the same compound, the Potency [4] was “inactive” and the Potency [6] was 25.2 µM (active).
With `Cc1cnc(C2=NC(C)(C(C)C)C(=O)N2)c(C(=O)O)c1` (stereo unspecified) the Potency [1] was “inactive”, the Potency [2] was “inactive” and the Potency [3] was “inactive”. The Potency [4] was “inactive”, the Potency [9] was “inactive” and the Potency [6] was “inactive”. The Potency [7] was “inactive” and the Potency [8] was “inactive”.
`CC[N+]1(CCOC(=O)C(O)(c2ccccc2)c2ccccc2)CCCCC1` was tested, and the Potency [1] was “inactive”, the Potency [2] was “inactive” and the Potency [3] was “inactive”. The Potency [4] was 0.977 µM (active), the Potency [9] was “inactive” and the Potency [6] was “inactive”. The Potency [7] was “inactive” and the Potency [8] was “inactive”.
In the case of `CCCCNC(=O)OCC#CI`, the Potency [1] is reported as “inactive”, the Potency [2] is reported as “inactive” and the Potency [3] is reported as “inactive”. The Potency [4] was 31.6 µM (active) and 35.6 µM (active), the Potency [6] was 3.54 µM (active) and 5.64 µM (active) and the Potency [7] was “inactive”.
With `N#CC(C#N)=C(C#N)C#N` the Potency [1] was “inactive”, the Potency [2] was “inactive” and the Potency [3] was “inactive”. The Potency [5] was 58.9 µM (active), the Potency [9] was 33.1 µM (active) and the Potency [6] was 41.7 µM (active). The Potency [7] was “inactive”.
For `Clc1ccc2ccccc2c1`, the Potency [1] was “inactive”, the Potency [2] was “inactive” and the Potency [3] was “inactive”. For the same compound, the Potency [5] was “inactive”, the Potency [9] was “inactive” and the Potency [7] was “inactive”. For the same compound, the Potency [8] was “inactive”.
`O=C(Cl)OCCOCCOC(=O)Cl` was tested, and the Potency [1] was “inactive”, the Potency [2] was “inactive” and the Potency [3] was “inactive”. The Potency [4] was 79.6 µM (active), the Potency [7] was “inactive” and the Potency [8] was “inactive”.
With `CCCCCCCCCCCCN(C)C` the Potency [1] was “inactive”, the Potency [2] was “inactive” and the Potency [3] was “inactive”. For the same compound, the Potency [4] was “inactive”, the Potency [6] was 35.6 µM (active) and the Potency [7] was “inactive”.
